According to article PMC11006913:
Changes are numbered by the printed parent chain.

Legend:
Assay in all cases: PBM; 200 nM protein, PBS
Settings in all cases: dsDNA, one strand shown
CRX [1] = target: CRX (Homo sapiens, UniProt O43186 26-111)
CRX [2] = target: CRX (Homo sapiens, UniProt O43186 26-111, E42D)
PITX2 = PITX2 (Homo sapiens, UniProt Q99697 72-157)
CRX [3] = target: CRX (Homo sapiens, UniProt O43186 26-111, R41L)
ALX1 [4] = target: ALX1 (Homo sapiens, UniProt Q15699 118-204, L144V)
ALX1 [5] = target: ALX1 (Homo sapiens, UniProt Q15699 118-204, L144R)
ALX1 [6] = target: ALX1 (Homo sapiens, UniProt Q15699 118-204)
NKX2-6 [7] = target: T1, NKX2-6 (Homo sapiens, UniProt A6NCS4 118-204)
T1 sequence: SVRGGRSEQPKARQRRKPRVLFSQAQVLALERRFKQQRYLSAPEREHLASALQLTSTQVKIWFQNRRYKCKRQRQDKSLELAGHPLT

VAX1 [8] = target: VAX1 (Homo sapiens, UniProt Q5SQQ9 86-172)
NKX2-6 [9] = target: T2, NKX2-6 (Homo sapiens, UniProt A6NCS4 118-204, F151L)
T2 sequence: T1 sequence with F34L

VAX1 [10] = target: VAX1 (Homo sapiens, UniProt Q5SQQ9 86-172, T142I)
VAX1 [11] = target: VAX1 (Homo sapiens, UniProt Q5SQQ9 86-172, K157R)
Chain of VAX1 (Homo sapiens, UniProt Q5SQQ9 86-172, K157R) (Q5SQQ9 86-172 K157R): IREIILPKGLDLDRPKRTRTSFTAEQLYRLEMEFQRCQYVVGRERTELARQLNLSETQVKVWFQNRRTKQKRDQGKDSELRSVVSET

Chain of CRX (Homo sapiens, UniProt O43186 26-111, E42D) (O43186 26-111 E42D): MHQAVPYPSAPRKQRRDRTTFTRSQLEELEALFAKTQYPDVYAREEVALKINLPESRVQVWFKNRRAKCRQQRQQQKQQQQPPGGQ
Chain of CRX (Homo sapiens, UniProt O43186 26-111) (O43186 26-111): as the sequence (O43186 26-111 E42D) above, with D17E counted along it
Chain of CRX (Homo sapiens, UniProt O43186 26-111, R41L) (O43186 26-111 R41L): as the sequence (O43186 26-111 E42D) above, with R16L, D17E counted along it
Chain of VAX1 (Homo sapiens, UniProt Q5SQQ9 86-172, T142I) (Q5SQQ9 86-172 T142I): as the sequence (Q5SQQ9 86-172 K157R) above, with T57I, R72K counted along it
Chain of VAX1 (Homo sapiens, UniProt Q5SQQ9 86-172) (Q5SQQ9 86-172): as the sequence (Q5SQQ9 86-172 K157R) above, with R72K counted along it
Chain of ALX1 (Homo sapiens, UniProt Q15699 118-204, L144V) (Q15699 118-204 L144V): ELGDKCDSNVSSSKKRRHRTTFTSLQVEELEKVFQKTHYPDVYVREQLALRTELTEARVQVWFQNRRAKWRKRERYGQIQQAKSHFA
Chain of ALX1 (Homo sapiens, UniProt Q15699 118-204) (Q15699 118-204): as the sequence (Q15699 118-204 L144V) above, with V27L counted along it
Chain of ALX1 (Homo sapiens, UniProt Q15699 118-204, L144R) (Q15699 118-204 L144R): as the sequence (Q15699 118-204 L144V) above, with V27R counted along it

For AAGGATTA, the binding signal (CRX [1]) was 13.4 upbm affinity estimate (log intensity, higher = more binding, comparable within an allelic series), the binding signal (CRX [2]) was 13.4 upbm affinity estimate (log intensity, higher = more binding, comparable within an allelic series) and the binding signal (PITX2) was 13.2 upbm affinity estimate (log intensity, higher = more binding, comparable within an allelic series). For the same sequence, the binding signal (CRX [3]) was 13.4 upbm affinity estimate (log intensity, higher = more binding, comparable within an allelic series).
CAGGATTA was tested, and the binding signal (CRX [1]) was 13.1 upbm affinity estimate (log intensity, higher = more binding, comparable within an allelic series), the binding signal (CRX [2]) was 13.2 upbm affinity estimate (log intensity, higher = more binding, comparable within an allelic series) and the binding signal (PITX2) was 12.9 upbm affinity estimate (log intensity, higher = more binding, comparable within an allelic series). The binding signal (CRX [3]) was 13 upbm affinity estimate (log intensity, higher = more binding, comparable within an allelic series).
For ACCTCCCA, the binding signal (CRX [1]) was 8.37 upbm affinity estimate (log intensity, higher = more binding, comparable within an allelic series), the binding signal (CRX [2]) was 8.4 upbm affinity estimate (log intensity, higher = more binding, comparable within an allelic series) and the binding signal (PITX2) was 8.05 upbm affinity estimate (log intensity, higher = more binding, comparable within an allelic series). The binding signal (CRX [3]) was 8.28 upbm affinity estimate (log intensity, higher = more binding, comparable within an allelic series).
In the case of GCTAATCC, the binding signal (CRX [1]) is reported as 13.4 upbm affinity estimate (log intensity, higher = more binding, comparable within an allelic series), the binding signal (CRX [2]) is reported as 13.5 upbm affinity estimate (log intensity, higher = more binding, comparable within an allelic series) and the binding signal (PITX2) is reported as 13.3 upbm affinity estimate (log intensity, higher = more binding, comparable within an allelic series). For the same sequence, the binding signal (CRX [3]) was 13.4 upbm affinity estimate (log intensity, higher = more binding, comparable within an allelic series).
For CCTAATCC, the binding signal (CRX [1]) was 13.5 upbm affinity estimate (log intensity, higher = more binding, comparable within an allelic series), the binding signal (CRX [2]) was 13.6 upbm affinity estimate (log intensity, higher = more binding, comparable within an allelic series) and the binding signal (PITX2) was 13.3 upbm affinity estimate (log intensity, higher = more binding, comparable within an allelic series). For the same sequence, the binding signal (CRX [3]) was 13.2 upbm affinity estimate (log intensity, higher = more binding, comparable within an allelic series).
With GACAACCA the binding signal (CRX [1]) was 8.34 upbm affinity estimate (log intensity, higher = more binding, comparable within an allelic series), the binding signal (CRX [2]) was 8.18 upbm affinity estimate (log intensity, higher = more binding, comparable within an allelic series) and the binding signal (PITX2) was 7.92 upbm affinity estimate (log intensity, higher = more binding, comparable within an allelic series). The binding signal (CRX [3]) was 8.21 upbm affinity estimate (log intensity, higher = more binding, comparable within an allelic series).
In the case of TAATCCGA, the binding signal (CRX [1]) is reported as 13.6 upbm affinity estimate (log intensity, higher = more binding, comparable within an allelic series), the binding signal (CRX [2]) is reported as 13.6 upbm affinity estimate (log intensity, higher = more binding, comparable within an allelic series) and the binding signal (PITX2) is reported as 13.1 upbm affinity estimate (log intensity, higher = more binding, comparable within an allelic series). The binding signal (CRX [3]) was 13.5 upbm affinity estimate (log intensity, higher = more binding, comparable within an allelic series).
With GGGATTAA the binding signal (CRX [1]) was 13.7 upbm affinity estimate (log intensity, higher = more binding, comparable within an allelic series), the binding signal (CRX [2]) was 13.8 upbm affinity estimate (log intensity, higher = more binding, comparable within an allelic series) and the binding signal (PITX2) was 13.6 upbm affinity estimate (log intensity, higher = more binding, comparable within an allelic series). For the same sequence, the binding signal (CRX [3]) was 13.7 upbm affinity estimate (log intensity, higher = more binding, comparable within an allelic series).
In the case of CGGACACG, the binding signal (CRX [1]) is reported as 8.06 upbm affinity estimate (log intensity, higher = more binding, comparable within an allelic series), the binding signal (CRX [2]) is reported as 8.04 upbm affinity estimate (log intensity, higher = more binding, comparable within an allelic series) and the binding signal (ALX1 [4]) is reported as 6.53 upbm affinity estimate (log intensity, higher = more binding, comparable within an allelic series). The binding signal (ALX1 [5]) was 6.6 upbm affinity estimate (log intensity, higher = more binding, comparable within an allelic series), the binding signal (CRX [3]) was 8.13 upbm affinity estimate (log intensity, higher = more binding, comparable within an allelic series) and the binding signal (ALX1 [6]) was 6.41 upbm affinity estimate (log intensity, higher = more binding, comparable within an allelic series).
For CCCAGTCC, the binding signal (CRX [1]) was 8.2 upbm affinity estimate (log intensity, higher = more binding, comparable within an allelic series), the binding signal (CRX [2]) was 8.28 upbm affinity estimate (log intensity, higher = more binding, comparable within an allelic series) and the binding signal (NKX2-6 [7]) was 9.59 upbm affinity estimate (log intensity, higher = more binding, comparable within an allelic series). The binding signal (VAX1 [8]) was 7.25 upbm affinity estimate (log intensity, higher = more binding, comparable within an allelic series), the binding signal (NKX2-6 [9]) was 9.36 upbm affinity estimate (log intensity, higher = more binding, comparable within an allelic series) and the binding signal (VAX1 [10]) was 7.27 upbm affinity estimate (log intensity, higher = more binding, comparable within an allelic series). The binding signal (CRX [3]) was 8.25 upbm affinity estimate (log intensity, higher = more binding, comparable within an allelic series) and the binding signal (VAX1 [11]) was 7.03 upbm affinity estimate (log intensity, higher = more binding, comparable within an allelic series).
With GGGGCTTA the binding signal (CRX [1]) was 12.8 upbm affinity estimate (log intensity, higher = more binding, comparable within an allelic series), the binding signal (CRX [2]) was 12.7 upbm affinity estimate (log intensity, higher = more binding, comparable within an allelic series) and the binding signal (PITX2) was 12.4 upbm affinity estimate (log intensity, higher = more binding, comparable within an allelic series).
For ATGGATTA, the binding signal (CRX [1]) was 13.2 upbm affinity estimate (log intensity, higher = more binding, comparable within an allelic series), the binding signal (CRX [2]) was 13.2 upbm affinity estimate (log intensity, higher = more binding, comparable within an allelic series) and the binding signal (PITX2) was 13.2 upbm affinity estimate (log intensity, higher = more binding, comparable within an allelic series). The binding signal (CRX [3]) was 13 upbm affinity estimate (log intensity, higher = more binding, comparable within an allelic series).
For CGTTAATC, the binding signal (CRX [1]) was 12.8 upbm affinity estimate (log intensity, higher = more binding, comparable within an allelic series), the binding signal (CRX [2]) was 12.6 upbm affinity estimate (log intensity, higher = more binding, comparable within an allelic series) and the binding signal (PITX2) was 12.4 upbm affinity estimate (log intensity, higher = more binding, comparable within an allelic series). For the same sequence, the binding signal (CRX [3]) was 12.3 upbm affinity estimate (log intensity, higher = more binding, comparable within an allelic series).
For GGGGATTA, the binding signal (CRX [1]) was 13.7 upbm affinity estimate (log intensity, higher = more binding, comparable within an allelic series), the binding signal (CRX [2]) was 13.8 upbm affinity estimate (log intensity, higher = more binding, comparable within an allelic series) and the binding signal (PITX2) was 13.5 upbm affinity estimate (log intensity, higher = more binding, comparable within an allelic series). For the same sequence, the binding signal (CRX [3]) was 13.8 upbm affinity estimate (log intensity, higher = more binding, comparable within an allelic series).
For ATAATCCA, the binding signal (CRX [1]) was 13.2 upbm affinity estimate (log intensity, higher = more binding, comparable within an allelic series), the binding signal (CRX [2]) was 13.3 upbm affinity estimate (log intensity, higher = more binding, comparable within an allelic series) and the binding signal (PITX2) was 13 upbm affinity estimate (log intensity, higher = more binding, comparable within an allelic series). For the same sequence, the binding signal (CRX [3]) was 13.3 upbm affinity estimate (log intensity, higher = more binding, comparable within an allelic series).
For GGATTAGA, the binding signal (CRX [1]) was 13.3 upbm affinity estimate (log intensity, higher = more binding, comparable within an allelic series), the binding signal (CRX [2]) was 13.2 upbm affinity estimate (log intensity, higher = more binding, comparable within an allelic series) and the binding signal (PITX2) was 13.1 upbm affinity estimate (log intensity, higher = more binding, comparable within an allelic series). The binding signal (CRX [3]) was 13.1 upbm affinity estimate (log intensity, higher = more binding, comparable within an allelic series).
